Results from the supplement of paper PMC11732987, “Enantioselective OTUD7B fragment discovery through chemoproteomics screening and high-throughput optimisation” (Communications Chemistry, 2025).

Assays:
Test in all cases: log2 ratio of Biotin-Ahx-Ub-VS probe labelling (fragment/DMSO); higher = less target engagement (more negative = stronger competition), active = hit call of the paper (q ≤ 0.05, log2 ratio ≤ -1)
Details in all cases: compound concentration: 200 uM; treatment time: 3 h
[1] = target: T1, USP19 (UniProt O94966)
T1 sequence (whole entry): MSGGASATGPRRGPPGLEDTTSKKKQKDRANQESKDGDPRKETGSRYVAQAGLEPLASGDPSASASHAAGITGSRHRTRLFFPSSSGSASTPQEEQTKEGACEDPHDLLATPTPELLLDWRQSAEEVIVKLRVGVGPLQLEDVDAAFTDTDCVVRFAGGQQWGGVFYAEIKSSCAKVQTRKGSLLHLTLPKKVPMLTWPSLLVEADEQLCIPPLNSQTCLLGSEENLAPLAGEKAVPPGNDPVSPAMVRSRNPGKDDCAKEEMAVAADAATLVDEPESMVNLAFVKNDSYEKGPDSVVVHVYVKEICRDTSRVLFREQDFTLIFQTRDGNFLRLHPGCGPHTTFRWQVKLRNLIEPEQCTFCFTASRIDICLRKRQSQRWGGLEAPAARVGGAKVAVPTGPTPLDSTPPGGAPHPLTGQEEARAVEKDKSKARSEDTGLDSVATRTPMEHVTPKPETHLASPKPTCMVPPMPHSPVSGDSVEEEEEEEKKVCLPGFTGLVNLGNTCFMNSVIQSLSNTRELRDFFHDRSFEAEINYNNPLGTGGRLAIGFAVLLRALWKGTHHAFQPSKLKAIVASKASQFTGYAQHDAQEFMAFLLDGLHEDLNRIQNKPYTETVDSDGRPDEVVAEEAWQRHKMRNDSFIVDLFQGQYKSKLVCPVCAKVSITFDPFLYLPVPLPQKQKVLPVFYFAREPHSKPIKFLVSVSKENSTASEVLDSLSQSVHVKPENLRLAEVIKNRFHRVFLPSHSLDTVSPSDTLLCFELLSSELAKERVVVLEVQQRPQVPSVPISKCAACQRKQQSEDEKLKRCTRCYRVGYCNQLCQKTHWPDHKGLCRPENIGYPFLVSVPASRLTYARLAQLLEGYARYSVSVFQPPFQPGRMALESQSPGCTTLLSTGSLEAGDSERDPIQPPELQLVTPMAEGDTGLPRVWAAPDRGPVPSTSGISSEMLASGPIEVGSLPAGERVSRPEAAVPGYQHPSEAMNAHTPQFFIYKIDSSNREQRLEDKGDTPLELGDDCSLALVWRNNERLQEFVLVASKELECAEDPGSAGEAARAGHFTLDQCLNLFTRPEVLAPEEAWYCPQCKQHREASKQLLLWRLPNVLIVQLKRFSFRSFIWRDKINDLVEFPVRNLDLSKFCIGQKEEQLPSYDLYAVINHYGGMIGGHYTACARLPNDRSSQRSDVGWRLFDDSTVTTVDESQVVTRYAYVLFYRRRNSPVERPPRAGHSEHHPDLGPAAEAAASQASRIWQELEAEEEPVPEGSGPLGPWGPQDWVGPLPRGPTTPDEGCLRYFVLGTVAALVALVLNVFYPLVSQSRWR
Summary of the method: (§1)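 Triplicate samples of HEK293T lysate, 495 µg each, received fragment at 200 µM or vehicle for 3 h, followed by Biotin-Ahx-Ub-VS (0.5 µM final) for 1 h. After NeutrAvidin enrichment of labelled DUBs and LysC/trypsin digestion, peptides were run by diaPASEF LC-MS/MS. The values are average log2 fragment/vehicle ratios from global-median-normalised Spectronaut label-free quantities, tested by unpaired t-test on proteins having ≥2 unique peptides.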

[2] = target: USP24 (UniProt Q9UPU5)
Chain of USP24 (Q9UPU5 whole entry): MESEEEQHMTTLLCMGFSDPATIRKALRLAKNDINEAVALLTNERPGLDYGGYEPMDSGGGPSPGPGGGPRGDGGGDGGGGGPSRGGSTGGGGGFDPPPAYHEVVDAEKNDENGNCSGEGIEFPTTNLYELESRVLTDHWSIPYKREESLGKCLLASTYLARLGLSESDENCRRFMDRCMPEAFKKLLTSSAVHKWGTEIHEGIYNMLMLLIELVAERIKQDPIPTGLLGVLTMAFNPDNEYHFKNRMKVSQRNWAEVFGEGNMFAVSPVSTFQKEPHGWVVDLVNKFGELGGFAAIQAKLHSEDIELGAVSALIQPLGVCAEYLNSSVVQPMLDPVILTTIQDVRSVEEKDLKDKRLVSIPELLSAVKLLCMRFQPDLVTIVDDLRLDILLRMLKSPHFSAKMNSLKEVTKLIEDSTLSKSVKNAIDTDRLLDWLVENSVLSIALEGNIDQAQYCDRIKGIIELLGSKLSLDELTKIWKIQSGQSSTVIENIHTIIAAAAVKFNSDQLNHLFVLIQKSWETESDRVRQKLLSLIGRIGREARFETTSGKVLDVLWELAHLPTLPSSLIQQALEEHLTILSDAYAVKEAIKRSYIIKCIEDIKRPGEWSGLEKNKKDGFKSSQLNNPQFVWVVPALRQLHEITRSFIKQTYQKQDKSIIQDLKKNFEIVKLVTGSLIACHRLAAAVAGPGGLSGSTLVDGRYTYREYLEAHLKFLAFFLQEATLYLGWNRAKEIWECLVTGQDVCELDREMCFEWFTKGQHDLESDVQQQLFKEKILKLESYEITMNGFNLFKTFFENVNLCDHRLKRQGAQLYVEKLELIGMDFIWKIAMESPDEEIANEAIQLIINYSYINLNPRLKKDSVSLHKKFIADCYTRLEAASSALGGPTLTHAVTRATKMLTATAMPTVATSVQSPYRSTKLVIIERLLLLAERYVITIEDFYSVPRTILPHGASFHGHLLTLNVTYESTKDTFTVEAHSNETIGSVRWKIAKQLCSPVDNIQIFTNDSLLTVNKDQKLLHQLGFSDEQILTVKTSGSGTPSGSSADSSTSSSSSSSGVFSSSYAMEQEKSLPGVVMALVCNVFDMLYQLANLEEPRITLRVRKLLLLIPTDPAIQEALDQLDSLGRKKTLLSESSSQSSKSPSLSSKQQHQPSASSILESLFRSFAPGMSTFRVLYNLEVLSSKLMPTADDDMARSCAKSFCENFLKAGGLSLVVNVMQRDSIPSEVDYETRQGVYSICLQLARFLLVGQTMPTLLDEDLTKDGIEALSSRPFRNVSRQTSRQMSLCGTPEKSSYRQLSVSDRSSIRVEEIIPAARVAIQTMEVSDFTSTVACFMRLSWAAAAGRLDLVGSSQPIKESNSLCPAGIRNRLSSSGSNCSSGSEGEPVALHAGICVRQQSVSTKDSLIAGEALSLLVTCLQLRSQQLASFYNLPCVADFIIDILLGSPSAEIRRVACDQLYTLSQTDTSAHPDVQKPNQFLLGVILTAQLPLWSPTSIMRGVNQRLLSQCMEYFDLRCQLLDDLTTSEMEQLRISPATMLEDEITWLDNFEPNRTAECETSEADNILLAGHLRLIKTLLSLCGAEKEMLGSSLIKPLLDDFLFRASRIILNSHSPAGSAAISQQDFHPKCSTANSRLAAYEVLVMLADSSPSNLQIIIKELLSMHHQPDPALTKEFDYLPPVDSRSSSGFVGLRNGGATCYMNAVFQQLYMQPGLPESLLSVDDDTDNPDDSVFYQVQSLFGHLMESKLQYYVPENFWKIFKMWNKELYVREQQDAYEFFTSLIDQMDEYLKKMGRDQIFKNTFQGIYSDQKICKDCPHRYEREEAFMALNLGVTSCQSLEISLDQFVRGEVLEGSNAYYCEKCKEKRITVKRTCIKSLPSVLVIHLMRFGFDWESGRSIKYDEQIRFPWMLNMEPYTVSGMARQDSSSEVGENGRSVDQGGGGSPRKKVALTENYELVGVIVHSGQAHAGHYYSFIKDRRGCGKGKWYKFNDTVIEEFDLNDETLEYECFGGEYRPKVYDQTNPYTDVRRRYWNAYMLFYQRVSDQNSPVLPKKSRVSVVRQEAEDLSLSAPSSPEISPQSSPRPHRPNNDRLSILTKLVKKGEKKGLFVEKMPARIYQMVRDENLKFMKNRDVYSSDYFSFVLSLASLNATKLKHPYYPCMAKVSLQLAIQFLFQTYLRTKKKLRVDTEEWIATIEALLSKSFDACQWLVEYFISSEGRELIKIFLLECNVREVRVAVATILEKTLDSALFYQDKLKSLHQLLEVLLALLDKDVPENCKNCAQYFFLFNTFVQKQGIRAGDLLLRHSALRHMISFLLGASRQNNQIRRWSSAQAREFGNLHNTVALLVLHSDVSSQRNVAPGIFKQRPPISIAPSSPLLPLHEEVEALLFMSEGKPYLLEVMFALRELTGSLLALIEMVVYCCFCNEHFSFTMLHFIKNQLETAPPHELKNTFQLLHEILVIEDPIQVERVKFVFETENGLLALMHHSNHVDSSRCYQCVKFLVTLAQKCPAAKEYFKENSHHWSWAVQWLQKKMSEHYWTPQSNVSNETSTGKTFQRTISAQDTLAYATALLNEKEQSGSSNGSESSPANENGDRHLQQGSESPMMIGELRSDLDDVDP
Summary of the method: as §1

[3] = target: T2, USP25 (UniProt Q9UHP3)
T2 sequence (whole entry): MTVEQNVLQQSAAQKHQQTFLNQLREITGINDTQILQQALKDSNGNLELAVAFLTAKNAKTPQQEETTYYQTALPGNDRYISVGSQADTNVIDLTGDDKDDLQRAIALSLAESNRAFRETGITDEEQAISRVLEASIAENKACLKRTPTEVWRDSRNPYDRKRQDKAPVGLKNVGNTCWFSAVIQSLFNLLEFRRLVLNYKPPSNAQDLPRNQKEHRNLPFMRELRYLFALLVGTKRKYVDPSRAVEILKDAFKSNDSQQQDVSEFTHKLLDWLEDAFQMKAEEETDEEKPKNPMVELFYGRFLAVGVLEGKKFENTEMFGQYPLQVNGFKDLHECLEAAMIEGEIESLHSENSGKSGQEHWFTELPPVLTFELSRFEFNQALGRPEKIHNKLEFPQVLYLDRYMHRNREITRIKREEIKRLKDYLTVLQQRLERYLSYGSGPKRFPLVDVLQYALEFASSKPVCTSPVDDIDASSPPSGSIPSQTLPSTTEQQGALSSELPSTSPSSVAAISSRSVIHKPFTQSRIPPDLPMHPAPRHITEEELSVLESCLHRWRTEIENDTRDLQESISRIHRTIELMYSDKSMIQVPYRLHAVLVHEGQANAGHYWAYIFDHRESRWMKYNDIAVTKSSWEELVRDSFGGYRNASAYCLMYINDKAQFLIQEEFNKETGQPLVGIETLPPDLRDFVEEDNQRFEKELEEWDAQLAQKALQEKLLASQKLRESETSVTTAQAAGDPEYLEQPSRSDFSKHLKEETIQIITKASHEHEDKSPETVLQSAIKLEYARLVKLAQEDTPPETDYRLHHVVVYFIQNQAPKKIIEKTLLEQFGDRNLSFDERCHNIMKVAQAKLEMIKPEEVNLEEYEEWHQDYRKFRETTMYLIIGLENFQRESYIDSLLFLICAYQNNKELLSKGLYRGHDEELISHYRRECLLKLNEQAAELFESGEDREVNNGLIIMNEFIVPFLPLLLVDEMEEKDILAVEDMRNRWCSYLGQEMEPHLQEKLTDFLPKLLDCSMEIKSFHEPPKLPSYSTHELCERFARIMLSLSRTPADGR
Summary of the method: as §1

[4] = target: T3, USP28 (UniProt Q96RU2)
T3 sequence (whole entry): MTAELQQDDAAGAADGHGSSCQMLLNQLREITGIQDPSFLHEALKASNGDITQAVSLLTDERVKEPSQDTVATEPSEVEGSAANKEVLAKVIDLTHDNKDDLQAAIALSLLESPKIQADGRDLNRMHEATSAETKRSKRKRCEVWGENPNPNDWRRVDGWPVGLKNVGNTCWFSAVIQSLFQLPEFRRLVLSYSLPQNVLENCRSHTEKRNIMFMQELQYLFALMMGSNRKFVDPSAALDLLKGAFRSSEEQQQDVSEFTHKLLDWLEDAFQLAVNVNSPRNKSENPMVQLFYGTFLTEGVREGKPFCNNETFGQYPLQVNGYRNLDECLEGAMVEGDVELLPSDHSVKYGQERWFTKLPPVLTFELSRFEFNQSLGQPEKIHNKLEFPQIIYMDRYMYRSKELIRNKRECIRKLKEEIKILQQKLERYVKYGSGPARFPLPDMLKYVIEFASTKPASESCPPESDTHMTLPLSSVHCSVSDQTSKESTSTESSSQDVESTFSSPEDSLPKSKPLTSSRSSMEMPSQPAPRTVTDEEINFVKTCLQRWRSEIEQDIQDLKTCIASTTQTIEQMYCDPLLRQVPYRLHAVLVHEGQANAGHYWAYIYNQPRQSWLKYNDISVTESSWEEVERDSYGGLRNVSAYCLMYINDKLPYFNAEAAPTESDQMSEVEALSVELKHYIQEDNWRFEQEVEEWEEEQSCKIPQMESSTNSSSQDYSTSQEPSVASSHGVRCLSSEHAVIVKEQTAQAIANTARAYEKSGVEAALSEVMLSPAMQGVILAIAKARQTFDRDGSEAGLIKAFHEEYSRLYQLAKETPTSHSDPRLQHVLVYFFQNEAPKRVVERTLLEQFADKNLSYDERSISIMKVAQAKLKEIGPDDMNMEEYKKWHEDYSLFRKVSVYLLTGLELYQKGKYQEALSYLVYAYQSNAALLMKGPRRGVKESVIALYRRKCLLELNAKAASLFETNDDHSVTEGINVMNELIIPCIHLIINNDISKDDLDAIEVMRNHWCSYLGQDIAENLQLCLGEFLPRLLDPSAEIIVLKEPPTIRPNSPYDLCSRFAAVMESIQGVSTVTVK
Summary of the method: as §1

Measured: log2 ratio of Biotin-Ahx-Ub-VS probe labelling

Cc1cccc(N2CCC(NC(=O)CCl)C2=O)c1 (centres undefined)
inactive: [1] -0.0964 | [2] -0.149 | [3] -0.421 | [4] -0.475
